# PTK2B oligo ant: antagonists of Pyk2 self-association, primary screen, Q293 cells, FERM NanoBiT luminescence, HTS; Protein-tyrosine kinase 2-beta (Homo sapiens), Q14289; stronger effect = lower value; z-score (the deposit names both 25 µM and 10 µM); 99,000 compounds, 0.83% hits; AID 1347419, 2020;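 active = Z-score of -3 or lower, scaled per plate to the spread of control and sample wells; inactive = z-score above -3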;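 also: negative z-score means lost luminescence so less FERM oligomerization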
# CYP2C9 activ: human CYP2C9 activators, primary screen, biochemical, luminescence; Cytochrome P450 2C9 (Homo sapiens), P11712; recombinant CYP2C9, luciferin-H conversion; stronger effect = higher value; factor 1 = untreated enzyme, 0 = blocked; activation factor at 5 µM; 96,000 compounds, 1.4% hits;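 active = activation factor of 2 or more for CYP2C9 at a 5 µM dose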
# Target sequence (P11712 whole entry, looked up): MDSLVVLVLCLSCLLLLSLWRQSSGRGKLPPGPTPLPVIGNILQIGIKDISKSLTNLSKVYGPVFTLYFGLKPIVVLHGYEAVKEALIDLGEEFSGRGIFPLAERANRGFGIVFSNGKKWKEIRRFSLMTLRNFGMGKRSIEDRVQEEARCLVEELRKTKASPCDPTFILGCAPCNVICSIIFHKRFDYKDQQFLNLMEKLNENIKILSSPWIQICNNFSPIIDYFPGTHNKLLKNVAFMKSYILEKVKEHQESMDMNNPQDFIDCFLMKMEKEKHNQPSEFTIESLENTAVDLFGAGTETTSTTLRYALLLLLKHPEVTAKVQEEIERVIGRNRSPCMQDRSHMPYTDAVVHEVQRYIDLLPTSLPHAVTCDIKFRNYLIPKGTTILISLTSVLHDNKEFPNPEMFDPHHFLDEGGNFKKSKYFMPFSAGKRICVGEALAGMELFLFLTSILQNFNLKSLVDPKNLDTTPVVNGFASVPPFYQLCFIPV
# CYP2C19 inhib: blockers of cytochrome P450 2C19 activity – biochemical, luminescence, ADME assay, primary screen; P33261; CYP2C19 Supersomes, luciferin-H EGE luminescence, 30 min; inhibition, % at 5 µM; 96,000 compounds, 21% hits; AID 778, 2007;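 active = CYP2C19 inhibition above a set limit at 5 µM in the primary screen, cut at about 50% in these data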
# CYP2C9 inhib: blockers of cytochrome P450 2C9 activity – biochemical, luminescence, ADME assay, primary screen. P11712. CYP2C9 Supersomes, luciferin-H conversion. inhibition, % at 5 µM. 96,000 compounds, 20% hits. AID 777, 2007;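 active = blocking of liver enzyme CYP2C9 beyond about 50% at 5 µM, limit read from the data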
# CYP2C19 activ: human CYP2C19 activators, primary screen, biochemical, luminescence. recombinant CYP2C19, luciferin-H EGE luminescence; stronger effect = higher value; 0 = fully inhibited enzyme, 1 = untreated enzyme. activation factor at 5 µM. 96,000 tested, under 10 active. Cytochrome P450 2C19 (Homo sapiens), P33261;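 active = activation factor of at least 2 at 5 µM in the primary screen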
# Hits are given with their value; i = inactive; nt = not tested or not shown. Only some compounds are listed: those with a hit (about 28% of all), similar ones and a draw of the others.
SMILES,PTK2B oligo ant,CYP2C9 activ,CYP2C19 inhib,CYP2C9 inhib,CYP2C19 activ
CC1CCCC(NC(=O)COC(=O)Cc2ccccc2)C1C (stereo not drawn),i,i,i,i,i
COc1ccc(OP(=O)(Nc2ccccc2)Nc2ccccc2)cc1,i,i,83,69,i
COc1ccc(C2SCC(=O)Nc3c2c(=O)[nH]n3C2CCCCC2)cc1 (stereo not drawn),i,i,i,i,i
Cc1cc(C=O)c(C)n1C1CCCCC1,i,i,i,i,i
Cc1c(NC(=O)C(C)OC(=O)Cc2ccccc2)c(=O)n(-c2ccccc2)n1C (stereo not drawn),i,i,i,i,i
COC(=O)C1=C(N)Oc2c(c(=O)oc3ccccc23)[C@]12C(=O)N(C)c1ccccc12,i,i,68,68,i
CCCCOC(=O)C1=C(N)OC2=C(C(=O)CCC2)[C@]12C(=O)Nc1ccccc12,i,i,i,i,i
CC(C)CCNC(=O)c1c(N)n(CC2CCCO2)c2nc3ccccc3nc12 (stereo not drawn),i,i,61,95,i
Cc1oc(-c2cccs2)nc1CSCC(=O)N1CCC2(CC1)OCCO2,i,i,i,i,i
O=C(Cc1cccs1)N1CCC2(CC1)OCCO2,i,i,80,i,i
Cn1c(O)c(C=NCCN2CCN(C(=O)c3ccccc3)CC2)c(=O)n(C)c1=O,i,i,i,i,i
Cc1cc(OCc2ccc([N+](=O)[O-])cc2)c2c3c(c(=O)oc2c1)CCCC3,nt,i,60,79,i
O/N=C1/C(=C\c2ccccc2)N2CCC1CC2,i,i,83,i,i
Cn1c(=O)cc(SCC(=O)N2CCC3(CC2)OCCO3)c2ccccc21,i,2.1,i,i,i
O=C(NCC(c1cccnc1)N1CCN(c2ccccc2F)CC1)Oc1ccccc1 (stereo not drawn),i,i,78,85,i
FC(F)(F)c1ccc2c(c1)N(CCCN1CCN(CCCl)CC1)c1ccccc1S2,i,i,50,i,i
CCOC(=O)C1CCN(C(C)C(=O)c2c(C)[nH]c3cc(C)ccc23)CC1 (stereo not drawn),i,i,i,i,i
CC1(C)COC(Nc2cccc(Cl)c2)=N1,i,i,i,76,i
CN(C)C(=O)CSc1nnc([C@@H](N)Cc2ccccc2)o1,i,i,i,i,i
CC1CCC(C(C)C)C(OP(N)(=O)c2ccccc2)C1 (stereo not drawn),i,i,83,65,i
CC1CN=C(NCc2ccncc2)S1 (stereo not drawn),i,i,i,i,i
CCOC(=O)c1c(C)n(Cc2ccccc2)c2ccc(OCC(O)CN3C(=O)CNC3=O)cc12 (stereo not drawn),i,i,68,87,i
Cc1ccc(S(=O)(=O)N2CCC(C(=O)N3CCC4(CC3)OCCO4)CC2)cc1,i,i,i,i,i
COC(=O)C1=C(N)OC(C)=C(C(C)=O)C12C(=O)N(C)c1ccccc12 (stereo not drawn),i,i,i,i,i
O=c1c2ccccc2nc(-c2cccs2)n1-c1cnccn1,i,i,i,i,i
SMILES,PTK2B oligo ant,CYP2C9 activ,CYP2C19 inhib,CYP2C9 inhib,CYP2C19 activ
O=C(COC(=O)Cc1ccccc1)Nc1ncc(Cl)cc1Cl,i,i,58,i,i
Nc1c(C(=O)NCCc2ccccc2)c2nc3ccccc3nc2n1CCN1CCOCC1,i,i,67,97,i
Nc1ccccc1C(=O)OCCOc1ccccc1,i,i,92,74,i
COc1ccc(N2CCN(C(CNC(=O)Oc3ccccc3)c3cccnc3)CC2)cc1 (stereo not drawn),i,i,i,i,i
Cn1ncnc2c(=O)n(C)c(=O)nc1-2,-3.3,i,95,80,i
CSc1ccc(C(=O)C(C)(C)N2CCOCC2)cc1,i,i,92,i,i
O=C1NC(=S)NC(=O)C12C(c1ccc(F)cc1)NC(=S)NC2c1ccc(F)cc1 (stereo not drawn),i,i,i,i,i
CC1=NN(c2ccccc2)C(=O)C1/C=C1\C(=O)NC(=O)N(c2ccc(C)c(C)c2)C1=O (stereo not drawn),i,i,i,68,i
CCOc1ccccc1N1C(=O)NC(=O)/C(=C/c2ccc3c4c(cccc24)CC3)C1=O,i,4.1,i,i,i
C=CCOC(=O)COc1cc(C)cc2oc(=O)c3c(c12)CCC3,i,i,84,58,i
Cn1cc(CCC(=O)N2CCC3(CC2)OCCO3)c2ccccc21,i,i,98,i,i
O=c1cccc2n1CC1CC2CN(Cc2c(Cl)cccc2Cl)C1 (stereo not drawn),i,i,97,70,i
CCCCOC(=O)COc1cc(C)cc2oc(=O)c3c(c12)CCC3,i,i,i,i,i
CCOC(=O)c1cn2nc(OP(=S)(OCC)OCC)cc2nc1C,i,i,98,82,i
Cc1cc2c(C(F)(F)F)cc(=O)oc2c2c1NCCC2,i,2.4,i,i,i
COc1ccc(/C=C2\C(=N\O)C3CCN2CC3)cc1,i,nt,nt,nt,nt
CN(CCc1ccccc1)Cc1ccccc1[N+](=O)[O-],i,i,91,76,i
COc1cccc(-c2cc(C(F)(F)F)n3nc(C(=O)N4CCC5(CC4)OCCO5)cc3n2)c1,i,i,77,69,i
O=C(C1CC(c2ccccc2O)=NO1)N1CCC2(CC1)OCCO2 (stereo not drawn),i,i,100,i,i
Cc1ccc(-n2c(-c3cccs3)nc3ccccc3c2=O)cc1,i,i,i,58,i
O=c1c2ccccc2nc(-c2ccco2)n1-c1nccs1,i,i,i,i,i
Cn1c2ccccc2c2c(C(=O)N3CCC4(CC3)OCCO4)cn(C3CCCC3)c(=O)c21,i,i,i,72,i
COc1ccc(CCNC(=O)c2c(N)n(CCN3CCOCC3)c3nc4ccccc4nc23)cc1,i,i,i,50,i
Cn1c(=O)cc(OCCCC(=O)N2CCC3(CC2)OCCO3)c2ccccc21,i,i,i,i,i
CN(C)CP(=O)(O)CN(C)C=O,i,i,i,i,i
CCCCn1c(O)c(C=Nc2c(C)n(C)n(-c3ccccc3)c2=O)c(=O)[nH]c1=O,i,i,i,i,i
Cc1ccc(CN2CC3CC(C2)c2cccc(=O)n2C3)cc1 (stereo not drawn),i,i,i,i,i
CCOc1c(P(=S)(N(C)C)N(C)C)c(C)nn1-c1ccccc1,i,i,89,78,i
CC1(C)CC(=O)C(C=NCCN2CCN(C(=O)Cc3ccc(Cl)cc3)CC2)=C(O)C1,i,i,90,63,i
CN(CCCCC(=O)/C=N/O)Cc1ccccc1 (tested in a mixture with another compound),i,i,i,i,i

# High-throughput results deposited in PubChem by Sanford-Burnham Center for Chemical Genomics.
